The results in this text go back to PMC4552634, “A New Set of Chemical Starting Points with Plasmodium falciparum Transmission-Blocking Potential for Antimalarial Drug Discovery” (PLoS ONE, 2015).

About 3,200 (25%) of roughly 13,000 compounds showed an effect of 50% or more. The list shows a part of the results.

This experiment concerns P. falciparum stage V gametocytes. Set-up: BacTiter-Glo ATP luminescence viability of purified stage V gametocytes in 384-well plates, per cent inhibition versus DMSO. Conditions: 48 h, 5 µM; inhibitor.
The term % Inhibition denotes the relative decrease from the control value, in per cent. As to `COc1cccc(CC(=O)N2CCC(n3c(C)nc4ccc(C)cc43)CC2)c1` [TCMDC-124791], the “% Inhibition” value was found to be 93.69%.

Take `COc1cccc(-c2cnc(N)c(-c3nc4cc(Cl)c(F)cc4[nH]3)c2)c1` [TCMDC-138792]: the “% Inhibition” value is given as 26.62%.

Turning to `COc1ccc(CNCCc2cccs2)cc1-c1ccc(S(=O)(=O)NCCN2CCCC2)s1` [TCMDC-132477], the “% Inhibition” value worked out at 85.27%.

In the case of `COc1cccc(CN2CCCC(OC(c3ccc(F)cc3)c3ccc(F)cc3)C2)c1O` (stereo not drawn) [TCMDC-136167], the “% Inhibition” value is -3.055%.

With `O=[N+]([O-])c1cccc(CNCC2CCN(Cc3ccc(-c4ccccc4)cc3)CC2)c1` [TCMDC-141208], the “% Inhibition” value is recorded as 17.3%.

For `CCCCN1CCN(c2cc(NS(=O)(=O)c3ccc(C(=O)Nc4ccc(C(F)(F)F)cc4)cc3)ccc2OC)CC1` [TCMDC-141777], the “% Inhibition” value was determined as -10.1%.

On to `COc1ccc2c(c1CCNCCCCNCCc1c(OC)ccc3c1CCCC3)CCCC2` [TCMDC-137324], for which the “% Inhibition” value stood at 111.7%.

With `CCCN(CC)CCOC(=O)c1ccccc1` [TCMDC-131376], the “% Inhibition” value is listed as 17.72%.

`Cc1cc(CNCCCCCCCNCc2ccc(Cl)cc2)ccc1O` [TCMDC-140417]: the “% Inhibition” value stood at -6.741%.

Take `Cc1cc(NC(=O)Nc2ccc(I)c(OCCN(C)C)c2)ccc1Br` [TCMDC-139108]: the “% Inhibition” value stood at -4.695%.

`Cc1nc(-c2nc(NCc3ccc4c(c3)OCO4)ncc2-c2ccsc2)sc1C` [TCMDC-125358]: the “% Inhibition” value turned out to be 15.74%.

For the molecule `COc1ccc(Cl)cc1-c1nc(C(=O)NCCN2CCCCC2)c(C)s1` [TCMDC-133714], the “% Inhibition” value amounted to 60.47%.

As for `COc1ccc2nc3cc(Cl)ccc3c(NCCc3ccccc3)c2c1.Cl` [TCMDC-137665], the “% Inhibition” value was -3.627%.

As to `Cc1cccc2[nH]c(-c3cccc(-c4ccc(NC(=O)Nc5ccsc5)cc4)c3)nc12` [TCMDC-133211], the “% Inhibition” value is reported as 22.09%.

Take `O=C(NC1CCN(Cc2ccccc2)CC1)c1cc(-c2ccncc2)nc2ccc(Cl)cc12` [TCMDC-124995]: the “% Inhibition” value is reported as 9.958%.

Regarding `COc1ccc(CNc2ccnc(-n3cnc4cc(C)c(C)cc43)n2)cc1Cl` [TCMDC-135878], the “% Inhibition” value is given as 49.39%.

In the case of `O=C(NCCN1CCOCC1)c1ccc(CNC(=O)c2ccc(O)c(-c3ccc(Cl)c(Cl)c3)c2)cc1` [TCMDC-140852], the “% Inhibition” value stood at 5.208%.

For the molecule `CCc1nc2c(cnn2CC)c(NC2CCOCC2)c1CNC(=O)N1CCOCC1` [TCMDC-136620], the “% Inhibition” value is reported as 94.41%.

On to `NC(=O)Nc1ccc2cn[nH]c2c1` [TCMDC-131601], for which the “% Inhibition” value is reported as 13.14%.

With `CN(c1ccc(NC(=O)Nc2cccc(Cl)c2)cc1)c1ccnc(N)n1` [TCMDC-138782], the “% Inhibition” value is 0.5988%.

`O=c1[nH]c2ccc(Nc3nccc(NCCc4ccccc4)n3)cc2[nH]1` [TCMDC-136805]: the “% Inhibition” value is -64.58%.

Turning to `CC(C)(C)c1ccc2nccc(Nc3cccc(O)c3)c2c1` [TCMDC-138884], the “% Inhibition” value is on record as 71.55%.

`COc1cccc(Nc2nnc(SCC(=O)NNC(=O)c3ccccn3)s2)c1` [TCMDC-124565]: the “% Inhibition” value stood at 57.52%.

Regarding `COc1ccc(Cl)cc1N1CCN(CCCNC(=O)c2ccc(-c3nc4cc(Cl)c(F)cc4[nH]3)s2)CC1` [TCMDC-140102], the “% Inhibition” value is reported as 7.975%.

On to `CCCCn1c(N)c(N(Cc2ccco2)C(=O)C=Cc2cc(OC)c3c(c2)OCCO3)c(=O)[nH]c1=O` [TCMDC-125328], for which the “% Inhibition” value is -14%.

For the molecule `COc1ccc2nccc(N(C)CC3(O)CCC(NCc4ccc5c(n4)NC(=O)CS5)CC3)c2n1` (stereo not drawn) [TCMDC-134496], the “% Inhibition” value is recorded as 10.91%.

On to `COc1ccccc1NC(=O)NC1CCN(CCCCCNC(=O)/C=C/c2ccc(Cl)c(Cl)c2)CC1` [TCMDC-139385], for which the “% Inhibition” value is -13.68%.

For `CC(C)(C)C(=O)Nc1ccc(N2CCN(C(c3ccccc3)c3ccccc3)CC2)c(Cl)c1` [TCMDC-133713], the “% Inhibition” value is given as 36.59%.

`Clc1cc(Nc2ncnc3cc(C#C[C@H]4CCCN4)sc23)cc2[nH]c(Cc3ccccc3)nc12` [TCMDC-134519]: the “% Inhibition” value came out at 58.91%.

As to `COc1cccc(C(=O)NC(NC(=S)Nc2ccc(OC)cc2[N+](=O)[O-])C(Cl)(Cl)Cl)c1` (stereo not drawn) [TCMDC-124141], the “% Inhibition” value was 23.91%.

As for `Cc1cc(N)nc2ccc(-c3cccc(CN)c3)cc12` [TCMDC-137784], the “% Inhibition” value is on record as 92.85%.

`O=C(N[C@@H](CC1CCCCC1)C(=O)NCCc1ccc(Cl)c(Cl)c1)c1ccc(O)c(-c2ccc(Cl)c(Cl)c2)c1` [TCMDC-140874]: the “% Inhibition” value is given as 30.89%.

With `Cc1ccc2ccncc2c1N` [TCMDC-138025], the “% Inhibition” value was -56.11%.

Regarding `CCN(CC)CCCN(Cc1ccc(-c2ccc(C(F)(F)F)cc2)cc1)C(=O)Cn1c(SCc2cccc(F)c2F)cc(=O)c2ccccc21` [TCMDC-141175], the “% Inhibition” value was found to be 139.9%.

As to `O=C1Nc2cccc3c2C1(CCCCN1CCC(c2c[nH]c4cc(C(F)(F)F)ccc24)CC1)CCC3` (stereo not drawn) [TCMDC-140465], the “% Inhibition” value was found to be 121.5%.

Take `O=S(=O)(NCCN1CCCC1)c1cccc(-c2cccc(CNCc3ccsc3)c2)c1` [TCMDC-132277]: the “% Inhibition” value is 89.41%.

`CCO[C@H]1CN[C@H](C#Cc2cc3c(Nc4ccc(OCc5cccc(F)c5)c(Cl)c4)ncnc3s2)C1` [TCMDC-135170]: the “% Inhibition” value was found to be 22.02%.

With `Cc1c(C)n(C2CCCC2)c2ncnc(OC3CCN(CC(=O)NCC4CC4)CC3)c12` [TCMDC-134421], the “% Inhibition” value came out at 19.09%.

Take `N#Cc1ccc(NC(=O)Nc2ccc(OC(F)(F)F)cc2)cc1` [TCMDC-123773]: the “% Inhibition” value is recorded as 69.14%.

With `COC(=O)C(=O)c1c(-c2ccccc2)c(-c2ccc(OC)c(OC)c2)c2c3cc(OC)c(OC)cc3ccn12` [TCMDC-125088], the “% Inhibition” value worked out at 26.26%.

For `O=C(O)C(F)(F)F.O=C1CCCN1CCCNCc1ccc(-c2ccc(-c3nc4cc(C(F)(F)F)ccc4[nH]3)s2)cc1` [TCMDC-132764], the “% Inhibition” value was -35.61%.

For the molecule `COC(=O)c1cccc(CNCc2ccc(-c3ccc(-c4nc5cc(C(F)(F)F)ccc5[nH]4)cc3)cc2)c1.O=C(O)C(F)(F)F` [TCMDC-132954], the “% Inhibition” value is given as -38.93%.
